# Where “and” joins values, the source holds several entries; their conditions need not be identical. Identical values can stand only once. Results filed as inconclusive are left out. Where a call stands in place of a potency, no number is given. The source holds several records for some structures; these can differ, active in one and inactive in another. Calls of active or inactive are those of the source. The call rests on the fitted dose curve; in most records, active means well fitted curve in the direction sought with a large enough effect in the repeat runs; inconclusive means weak or mixed curves; inactive means no such curve, though single readings can be large; an effect the other way counts as inactive or inconclusive.
# Tests used:
# [1] = Caspase-3/7 induction in HepG2 cells by small molecules, qHTS assay (AID 1346978); further: nearly all actives have a fitted effect of over 15% in size; further: potency means the concentration at half of the fitted maximal effect
# Procedure, shortened: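 Wild-type HepG2 cells, 2,000/well, settled 5 hr at 37 C and 5% CO2, then compound-treated for 17 hr; caspase-3/7 activity read by luminescent Caspase-Glo 3/7 after 30 min at room temperature.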
# [2] = Caspase-3/7 induction in CHO-K1 cells by small molecules, qHTS cell viability counter screen (AID 1346979); further: nearly all actives have a fitted effect of over 35% in size; further: potency means the concentration at half of the fitted maximal effect
# Procedure, shortened: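 CellTiter-Fluor viability check, qHTS format: wild-type CHO-K1, 16hr compound treatment, 1hr reagent incubation, fluorescence read.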
# [3] = Caspase-3/7 induction in CHO-K1 cells by small molecules, qHTS assay (AID 1346980); further: nearly all actives have a fitted effect of over 15% in size; further: potency means the concentration at half of the fitted maximal effect
# Procedure, shortened: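 Wild-type CHO-K1 cells exposed to compounds for 17hr at 37 C, 5% CO2. Caspase-3/7 activity then measured by Caspase-Glo 3/7 luminescence after 30min at room temperature.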
# [4] = Caspase-3/7 induction in HepG2 cells by small molecules, qHTS cell viability counter screen (AID 1346981); further: nearly all actives have a fitted effect of over 30% in size; further: potency means the concentration at half of the fitted maximal effect; on activity change, negative = cytotoxicity: series mostly up to about 92 µM
# Procedure, shortened: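 Steps: seed 2,000 HepG2 cells per well; incubate 5 hr at 37 C; pin-add compounds in DMSO; incubate 16 hr; add CellTiter-Fluor; after 1 hr at 37 C and 5% CO2, read fluorescence.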
# [5] = target: Nuclear receptor subfamily 1 group I member 2 (Rattus norvegicus) (UniProt Q9R1A7); assay: Rat pregnane X receptor (rPXR) activation by small molecules, qHTS assay (AID 1346983); details: rPXR luciferase reporter cells, One-Glo luminescence, 24 h; max activation: stronger effect = higher value; further: nearly all actives have a fitted effect of over 20% in size
# Nuclear receptor subfamily 1 group I member 2 (Rattus norvegicus), sequence (Q9R1A7 whole entry, looked up): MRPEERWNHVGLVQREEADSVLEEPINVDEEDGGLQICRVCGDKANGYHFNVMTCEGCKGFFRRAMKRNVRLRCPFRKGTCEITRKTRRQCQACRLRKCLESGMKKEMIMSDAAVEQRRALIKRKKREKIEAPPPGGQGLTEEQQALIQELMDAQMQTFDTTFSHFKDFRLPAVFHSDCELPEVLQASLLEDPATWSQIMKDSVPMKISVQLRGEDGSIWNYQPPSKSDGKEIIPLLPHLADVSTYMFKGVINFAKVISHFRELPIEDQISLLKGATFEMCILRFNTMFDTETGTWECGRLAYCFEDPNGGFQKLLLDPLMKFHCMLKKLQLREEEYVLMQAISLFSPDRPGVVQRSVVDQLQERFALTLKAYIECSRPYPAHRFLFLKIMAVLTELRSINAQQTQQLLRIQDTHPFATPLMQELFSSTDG
# Procedure, shortened: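 Cell-based rPXR activation assay: rPXR cells, 2,000 per well, rested 5hr at 37 C, then exposed to compounds in DMSO for 24 hr at 37 C. Luciferase activity read by One-Glo luminescence after 30 min at room temperature.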
# [6] = target: Nuclear receptor subfamily 1 group I member 2 (Homo sapiens) (UniProt O75469); assay: Human pregnane X receptor (PXR) small molecule agonists, qHTS assay (AID 1346982); further: nearly all actives have a fitted effect of over 35% in size; further: potency means the concentration at half of the fitted maximal effect
# Nuclear receptor subfamily 1 group I member 2 (Homo sapiens), sequence (O75469 whole entry, looked up): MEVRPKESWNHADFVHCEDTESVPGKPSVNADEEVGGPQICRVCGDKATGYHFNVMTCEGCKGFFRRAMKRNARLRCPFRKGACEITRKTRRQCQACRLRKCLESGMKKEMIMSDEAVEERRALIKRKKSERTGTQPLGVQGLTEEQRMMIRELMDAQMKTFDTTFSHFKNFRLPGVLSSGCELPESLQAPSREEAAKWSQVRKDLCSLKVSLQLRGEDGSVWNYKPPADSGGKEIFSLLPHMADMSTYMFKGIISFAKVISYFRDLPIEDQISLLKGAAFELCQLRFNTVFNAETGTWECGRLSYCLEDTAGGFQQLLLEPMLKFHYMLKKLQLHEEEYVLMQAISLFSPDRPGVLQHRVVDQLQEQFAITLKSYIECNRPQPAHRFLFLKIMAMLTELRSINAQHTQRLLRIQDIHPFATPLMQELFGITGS
# Procedure, shortened: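 Agonist mode qHTS: PXR-Luc HepG2 cells plated 5 hr before DMSO-dissolved compounds were pinned in, cultured 24 hr at 37 C, 5% CO2; ONE-Glo luminescence readout.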
# [7] = target: Cytochrome P450 2D6 (Homo sapiens) (UniProt P10635); assay: Cytochrome P450 Family 2 Subfamily D Member 6 (CYP2D6) small molecule antagonists: luciferase reporter qHTS assay (AID 1671196); further: nearly all actives have a fitted effect of over 50% in size; further: potency means the concentration at half of the fitted maximal effect; on activity change, negative = inhibition: series mostly up to about 120 µM
# Cytochrome P450 2D6 (Homo sapiens), sequence (P10635 whole entry, looked up): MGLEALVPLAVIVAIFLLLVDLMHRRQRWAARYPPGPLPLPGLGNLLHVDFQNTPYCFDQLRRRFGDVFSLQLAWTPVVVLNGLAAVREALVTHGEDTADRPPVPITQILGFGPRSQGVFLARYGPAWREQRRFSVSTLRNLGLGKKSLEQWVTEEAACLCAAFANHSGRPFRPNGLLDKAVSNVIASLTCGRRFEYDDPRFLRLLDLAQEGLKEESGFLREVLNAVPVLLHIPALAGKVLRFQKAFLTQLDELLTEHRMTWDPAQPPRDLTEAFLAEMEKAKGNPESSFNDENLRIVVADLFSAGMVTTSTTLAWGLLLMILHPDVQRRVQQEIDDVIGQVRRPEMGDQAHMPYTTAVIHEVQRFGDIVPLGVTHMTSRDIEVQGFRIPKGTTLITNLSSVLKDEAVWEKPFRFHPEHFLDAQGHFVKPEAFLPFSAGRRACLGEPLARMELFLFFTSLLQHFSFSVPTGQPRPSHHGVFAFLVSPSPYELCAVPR
# Procedure, shortened: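 P450-Glo format: CYP2D6 converts a proluciferin substrate to luciferin in an NADPH-driven reaction lasting 1 h at room temperature. Light output, proportional to CYP2D6 activity, reflects interference by test chemicals.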
# [8] = target: Cytochrome P450 2C19 (Homo sapiens) (UniProt P33261); assay: Cytochrome P450 Family 2 Subfamily C Member 19 (CYP2C19) small molecule antagonists: luciferase reporter qHTS assay (AID 1671197); further: nearly all actives have a fitted effect of over 65% in size; further: potency means the concentration at half of the fitted maximal effect; on activity change, negative = inhibition: series mostly up to about 120 µM
# Cytochrome P450 2C19 (Homo sapiens), sequence (P33261 whole entry, looked up): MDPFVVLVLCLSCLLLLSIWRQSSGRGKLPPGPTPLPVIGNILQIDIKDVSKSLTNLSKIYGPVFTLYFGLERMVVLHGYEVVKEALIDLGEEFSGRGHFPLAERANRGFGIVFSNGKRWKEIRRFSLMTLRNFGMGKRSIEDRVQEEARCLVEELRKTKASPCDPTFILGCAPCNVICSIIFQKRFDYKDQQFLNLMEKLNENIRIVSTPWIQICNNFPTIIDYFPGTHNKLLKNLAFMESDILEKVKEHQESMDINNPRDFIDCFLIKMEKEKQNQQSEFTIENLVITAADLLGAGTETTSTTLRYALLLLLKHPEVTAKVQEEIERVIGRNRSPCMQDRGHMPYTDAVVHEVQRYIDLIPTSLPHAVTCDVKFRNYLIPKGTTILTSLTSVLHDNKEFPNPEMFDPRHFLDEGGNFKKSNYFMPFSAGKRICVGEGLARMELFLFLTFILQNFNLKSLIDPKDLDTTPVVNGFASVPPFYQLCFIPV
# Procedure, shortened: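 Enzyme-substrate mix with proluciferin substrate (P450-Glo CYP2C19 system) preincubated with compounds 10 min at room temperature; NADPH regeneration solution added, 37C for 1 h; detection reagent stops reaction, luminescence read after 20 min. Ketoconazole positive control.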
# [9] = target: Nuclear receptor subfamily 1 group I member 2 (Homo sapiens) (UniProt O75469); assay: CYP3A4 induction through human pregnane X receptor (PXR) by small molecules, qHTS assay (AID 1346984); further: nearly all actives have a fitted effect of over 40% in size
# Procedure, shortened: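 Steps: seed DPX-2 cells, 5 hr at 37C; pin-transfer compounds; 24 hr at 37C; add Luciferin-IPA (3uM final), 3 hr at 37C; add One-Glo, 30 min RT; read luminescence.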
# [10] = target: Nuclear receptor subfamily 1 group I member 2 (Homo sapiens) (UniProt O75469); assay: Human pregnane X receptor (PXR) activation by small molecules, qHTS assay (AID 1346985); further: nearly all actives have a fitted effect of over 40% in size
# Procedure, shortened: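 DPX-2 cells (HepG2 co-transfected with a PXR response element and a CYP3A4-promoter luciferase construct) were seeded at 2,000 per well, rested 5 hr at 37C, then exposed to DMSO-dissolved compounds for 24 hr. Activation was read as luciferase luminescence.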
smiles,measurement,setting,value
CN1[C@@H]2CC[C@H]1CC(OC(=O)C(CO)c1ccccc1)C2 (stereo partly drawn),Potency,[1],inactive
same,Potency,[2],inactive
same,Potency,[3],inactive
same,Potency,[4],inactive
same,max activation,[5],-0.936% (inactive)
O=S(=O)(O)CCCN1CCOCC1,Potency,[1],inactive
same,Potency,[2],inactive
same,Potency,[3],inactive
same,Potency,[4],inactive
same,Potency,[6],inactive
same,Potency,[7],inactive
same,Potency,[8],inactive
CC(C)=CCCC(C)CCOC(=O)C(C)C (stereo not drawn),Potency,[1],inactive
same,Potency,[2],inactive
same,Potency,[3],inactive
same,Potency,[4],inactive
same,Potency,[6],inactive
same,Potency,[8],79.6 µM (active)
Clc1cccnc1,Potency,[1],inactive
same,Potency,[2],inactive
same,Potency,[3],inactive
same,Potency,[4],inactive
same,Potency,[6],inactive
same,Potency,[7],inactive
same,Potency,[8],inactive
O=S(=O)(O)c1cc(S(=O)(=O)O)c2ccc3c(S(=O)(=O)O)cc(S(=O)(=O)O)c4ccc1c2c43,caspase activation,[1],0.784% [at 19 µM] (inactive)
same,"activity change, negative = cytotoxicity",[2],5.57% [at 19 µM] (inactive)
same,caspase-3/7 activation,[3],-0.007% [at 19 µM] (inactive)
same,"activity change, negative = cytotoxicity",[4],6.28% [at 19 µM] (inactive)
same,activation,[6],-3.44% [at 19 µM] (inactive)
same,"activity change, negative = inhibition",[7],-11.8% [at 23.6 µM] (inactive)
same,"activity change, negative = inhibition",[8],-18.9% [at 23.6 µM] (inactive)
O=C(O)Cc1ccc(OCCNC[C@H](O)c2ccccc2)cc1,Potency,[1],inactive
same,Potency,[2],inactive
same,Potency,[3],inactive
same,Potency,[4],inactive
same,Potency,[6],inactive
same,Potency,[7],inactive
same,Potency,[8],inactive
C/C=C/C=N/NC(=O)c1ccncc1,Potency,[1],inactive
same,Potency,[2],inactive
same,Potency,[3],inactive
same,Potency,[4],inactive
same,max activation,[5],-3.54% (inactive)
same,Potency,[9],inactive
same,Potency,[10],inactive
CCCCCCCCCCc1ccccc1,Potency,[1],inactive
same,Potency,[2],inactive
same,Potency,[3],inactive
same,Potency,[4],inactive
same,Potency,[6],inactive
same,Potency,[8],inactive
C=C(C)C(=O)OCCC[Si](Cl)(Cl)Cl,Potency,[1],inactive
same,Potency,[2],inactive
same,Potency,[3],inactive
same,Potency,[4],inactive
same,Potency,[6],inactive
same,Potency,[8],80.4 µM (active)
COC(=O)[C@]1(C)CCC[C@@]2(C)[C@H]1CC=C1C=C(C(C)C)CC[C@@H]12,Potency,[1],inactive
same,Potency,[2],inactive
same,Potency,[3],inactive
same,Potency,[4],inactive
same,Potency,[6],17.2 µM (active)
same,Potency,[8],28.3 µM (active)
C[Si](C)(C)Cl,Potency,[1],inactive
same,Potency,[2],inactive
same,Potency,[3],inactive
same,Potency,[4],inactive
same,Potency,[6],inactive
same,Potency,[7],inactive
same,Potency,[8],inactive
CCOCOCC,Potency,[1],inactive
same,Potency,[2],inactive
same,Potency,[3],inactive
same,Potency,[4],inactive
same,Potency,[6],inactive
same,Potency,[8],inactive
CCc1cccc(CC)c1N(COC)C(=O)CS(=O)(=O)O,Potency,[1],inactive
same,Potency,[2],inactive
same,Potency,[3],inactive
same,Potency,[4],inactive
same,Potency,[6],inactive
same,Potency,[7],inactive
same,Potency,[8],inactive
C=CC(C)(CCC=C(C)C)OC(=O)/C=C/c1ccccc1 (stereo not drawn),Potency,[1],inactive
same,Potency,[2],inactive
same,Potency,[3],inactive
same,Potency,[4],inactive
same,Potency,[6],61.1 µM (active)
same,Potency,[7],inactive
same,Potency,[8],6.33 µM (active)
O=C(O)c1cccc(Cl)n1,Potency,[1],inactive
same,Potency,[2],inactive
same,Potency,[3],inactive
same,Potency,[4],inactive
same,Potency,[6],inactive
same,Potency,[8],inactive
CN(C)CCN1CCOCC1,Potency,[1],inactive
same,Potency,[2],inactive
same,Potency,[3],inactive
same,Potency,[4],inactive
same,Potency,[6],inactive
same,Potency,[8],inactive
CCCCCCCC/C=C\CCCCCCCC(=O)N(C)CC(=O)O,Potency,[1],inactive
same,Potency,[2],68.6 µM (active)
same,Potency,[3],inactive
same,Potency,[4],inactive
same,Potency,[6],inactive
same,Potency,[8],inactive
OCCCc1cccnc1,Potency,[1],inactive
same,Potency,[2],inactive
same,Potency,[3],inactive
same,Potency,[4],inactive
same,Potency,[6],inactive
same,Potency,[8],inactive
O=C(c1ccccc1)c1cc(Cl)ccc1O,Potency,[1],inactive
same,Potency,[2],inactive
same,Potency,[3],inactive
same,Potency,[4],inactive
same,Potency,[7],37.9 µM (active)
same,Potency,[8],1.9 µM (active)
COc1cc(C(=O)NS(=O)(=O)c2ccccc2C)ccc1Cc1cn(C)c2ccc(NC(=O)OC3CCCC3)cc12,Potency,[1],inactive
same,Potency,[2],inactive
same,Potency,[3],inactive
same,Potency,[4],inactive
same,max activation,[5],-0.0293% (inactive)
same,Potency,[8],inactive
CCN(CC)c1cccc(C)c1,Potency,[1],inactive
same,Potency,[2],inactive
same,Potency,[3],inactive
same,Potency,[4],inactive
same,Potency,[6],inactive
same,Potency,[8],inactive
C(=C/c1ccccc1)/c1ccccc1,Potency,[1],inactive
same,Potency,[2],inactive
same,Potency,[3],inactive
same,Potency,[4],inactive
same,Potency,[6],inactive
same,Potency,[7],inactive
same,Potency,[8],inactive
COc1ccc2sc(C(=O)Nc3nnn[nH]3)c(OC(C)C)c2c1,Potency,[1],inactive
same,Potency,[2],38.4 µM (active)
same,Potency,[3],inactive
same,Potency,[7],inactive
same,Potency,[8],inactive
C=C1C(C)(C)[C@@]2(Cl)C(Cl)[C@]1(Cl)C(Cl)(Cl)C2(Cl)Cl (stereo partly drawn),Potency,[1],inactive
same,Potency,[2],60 µM (active)
same,Potency,[3],60 µM (active)
same,Potency,[6],10.7 µM (active)
same,Potency,[7],31.1 µM (active)
same,Potency,[8],1.96 µM (active)
Cc1cncc(C)c1,Potency,[1],inactive
same,Potency,[2],inactive
same,Potency,[4],inactive
same,Potency,[6],inactive
same,Potency,[7],inactive
same,Potency,[8],inactive
CC1=C(/C=C/C(C)=C/C=C/C(C)=C/C(=O)Nc2ccc(O)cc2)C(C)(C)CCC1,Potency,[1],70.3 µM (active) and 29.8 µM (active)
same,Potency,[2],44.4 µM (active) and 21.1 µM (active)
same,Potency,[4],55.9 µM (active) and 26.6 µM (active)
same,Potency,[6],19.8 µM (active) and inactive
same,max activation,[5],-17.3% (inactive)
same,Potency,[9],inactive
same,Potency,[10],inactive
same,Potency,[7],13.8 µM (active)
same,Potency,[8],41 µM (active) and 27.5 µM (active)
CCOC(=O)COc1ccc(C)cc1,Potency,[1],inactive
same,Potency,[2],inactive
same,Potency,[4],inactive
same,Potency,[6],inactive
same,Potency,[7],inactive
same,Potency,[8],inactive
CCCC(CC)CCCCCCCN (stereo not drawn),Potency,[1],inactive
same,Potency,[2],inactive
same,Potency,[3],inactive
same,Potency,[4],inactive
same,Potency,[7],0.817 µM (active)
same,Potency,[8],0.365 µM (active)
CCc1cccc(CC)c1NC(=O)C(=O)O,Potency,[1],inactive
same,Potency,[2],inactive
same,Potency,[4],inactive
same,Potency,[6],inactive
same,Potency,[7],inactive
same,Potency,[8],inactive
O=C(Nc1ccc(Cl)c(Cl)c1)c1cc(Cl)cc(Cl)c1O,Potency,[1],inactive
same,Potency,[2],7.7 µM (active)
same,Potency,[3],inactive
same,Potency,[6],10.9 µM (active)
c1cc2c3c(c1)ccc1cccc(c13)C2,Potency,[1],inactive
same,Potency,[2],inactive
same,Potency,[3],inactive
same,Potency,[4],inactive
same,Potency,[8],40.8 µM (active)

# Source: PubChem BioAssay (Tox21)
